In the library only some 8.2% were active in any assay of this set; here they are far more common.
KB-V1 cytotox = KB-V1 MDR subline cytotoxicity | KB-V1 MDR cells viability, CellTiter-Glo, 72 h | 400,000 tested, 3.4% active | Potency, µM (highest dose often 46.1 µM), most hits filed as cytotoxic | AID 1347076; further: nearly all actives have a fitted effect of over 60% in size
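KB-V1 cells (P-gp-expressing MDR subline of KB-3-1) in phenol-red-free DMEM with 10% FBS were exposed to library compounds over a concentration series for 72 h at 37 degrees C. Viability read by CellTiter-Glo luminescence; concentration-effect curves fitted after normalization.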
KB-3-1 tox = kills parental KB-3-1 adenocarcinoma cells; KB-3-1 viability, CellTiter-Glo ATP luminescence, 72 h; Potency, µM (titrated, usually from 46.1 µM), hits mostly cytotoxic; 400,000 tested, 1.4% active; AID 1347075; further: nearly all actives have a fitted effect of over 60% in size
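Multi-concentration cytotoxicity screen in KB-3-1 cells grown in DMEM lacking phenol red with 10% FBS. After 72 h at 37 °C with compound, ATP-dependent luminescence was recorded.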
ELG1 DNA repair = ELG1-dependent DNA repair inhibition; 330,000 tested, 2.3% active; Potency, µM (series often up to 46.1 µM), usual class: inhibitors; HEK293T ELG1-luciferase reporter, luminescence, 16 h; DNA damage induced by 5-fluorouridine; further: nearly all actives have a fitted effect of over 55% in size
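Luminescence from the luciferase reporter, measured 30 min after ONE-Glo reagent at room temperature, was the read-out. Beforehand, 2,000 cells per well were exposed for 16 hr at 37 °C to 5-fluorouridine together with compound or vehicle.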
SW480 rerep = inducers of DNA re-replication in SW480 colon cancer cells; Potency, µM (doses to about 46.1 µM), hits mostly activators; 340,000 tested, 1.8% active; SW480 DNA re-replication, Hoechst DNA content imaging, 48 h; further: nearly all actives have a fitted effect of over 55% in size
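Per well, 250 cells were exposed to pinned compound for 48 hr. Nuclear DNA was visualised with Hoechst (40 min, 37 C) and total object intensity recorded by fluorescence scanning.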
MCF10A rerep = induces DNA re-replication in MCF 10a normal breast cells. Potency, µM (series often up to 46.1 µM), hits mostly activators. 350,000 tested, 2.9% active. MCF 10A DNA re-replication, Hoechst nuclear intensity, 48 h. AID 624296; further: nearly all actives have a fitted effect of over 50% in size
ELG1 FLuc counter = luciferase inhibition in cell-free luciferin readout for ELG1 hits; shares compounds with ELG1 DNA repair; cell-free firefly luciferase luminescence counter-screen, ViewLux; Potency, µM (doses to about 46.1 µM), actives largely listed as inhibitors; 350 tested, 3% active; AID 624247
ELG1 Luc conf = human ELG1 repair inhibition, luciferase-tagged ELG1 confirmation; HEK293T ELG1-luciferase levels, luminescence; cells co-treated with 5-fluorouridine; AID 624248; Potency, µM (highest dose often 46.1 µM), most hits filed as inhibitors; 670 tested, 68% active; shares compounds with ELG1 DNA repair; further: nearly all actives have a fitted effect of over 55% in size
ELG1 MMS Luc = MMS-stimulated human ELG1 repair inhibition, confirmed; AID 624249; HEK293T luciferase-tagged ELG1 level, MMS stimulated; Potency, µM (doses to about 46.1 µM), hits mostly inhibitors; shares compounds with ELG1 DNA repair; 670 tested, 53% active; further: nearly all actives have a fitted effect of over 60% in size
ELG1 5-FU = confirmation of ELG1 repair inhibitors: viability with 5FU. shares compounds with ELG1 DNA repair. cell viability with 5-FU, ELG1-dependent repair. Potency, µM (titrated, usually from 46.1 µM), usual class: cytotoxic. 670 tested, under 10 active. AID 624250;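 further: ELG1-luc HEK293T cells cotreated with 5-fluorouridine at 10 µM final; viability measured 16 h after compound addition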
ELG1 MMS viab = confirmation of ELG1 repair inhibitors: viability with MMS | shares compounds with ELG1 DNA repair | Cell viability with MMS, ELG1-dependent DNA repair | Potency, µM (titrated, usually from 46.1 µM), hits mostly cytotoxic | 670 tested, 33% active;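 further: ELG1-luc HEK293T cells co-treated with 10 µM MMS; viability read 16 h after compound addition; nearly all actives have a fitted effect of over 60% in size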
ELG1 unstim viab = affects unstimulated cell viability, ELG1 hit counter-screen; shares compounds with ELG1 DNA repair; cell viability counter-screen, unstimulated, luminescence; Potency, µM (series often up to 45.9 µM), most hits filed as cytotoxic; 900 tested, 8% active; AID 624252;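 further: compound exposure lasted 16 hours before reading; nearly all actives have a fitted effect of over 55% in size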
FLuc enzyme = counter-screen for ELG1 repair inhibitors: firefly luciferase inhibition. shares compounds with ELG1 DNA repair. purified firefly luciferase, luminescence counter-screen. Potency, µM (highest dose often 57.5 µM), most hits filed as inhibitors. 350 tested, 10% active
Of the large screens only hits and unclear results are named; the others gave an inactive call (follow-up assays come after a bar, where shown). The call rests on the fitted dose curve; in most records, active means well fitted curve in the direction sought with a large enough effect; inconclusive means small, poorly fitted or top-dose-only effect, or another doubt; inactive means no such curve, though single readings can be large; an effect the other way counts as inactive or inconclusive.

O=C1CC2(CCN1)CCN(Cc1ccccc1)CC2	none (no result: ELG1 DNA repair)
CNS(=O)(=O)c1cc(-c2nnc(Nc3cc(C)ccc3C)c3ccccc23)ccc1C	none (no result: ELG1 DNA repair, SW480 rerep, MCF10A rerep)
O=C(CSc1nc2ccccc2n1Cc1ccc(F)cc1)N1CCN(c2ccc(F)cc2)CC1	none (no result: ELG1 DNA repair, SW480 rerep, MCF10A rerep)
COc1cc(C(=O)Nc2sc(C)c(C)c2C(=O)O)cc(OC)c1OC	SW480 rerep inconclusive
CCn1nnnc1SCC(=O)NC1Cc2ccccc2C1	none
CN(C)N=Nc1ccc(/C=C2\C=Cc3ccccc32)cc1	KB-V1 cytotox inconclusive (no result: ELG1 DNA repair, SW480 rerep, MCF10A rerep) | ELG1 unstim viab inactive
COCCn1c(C)cc(O)c(C(c2ccccc2)N2CCC(C)CC2)c1=O (centres undefined)	none (no result: ELG1 DNA repair, SW480 rerep, MCF10A rerep)
O=C(Nc1ccc(F)cc1)c1ccc2c(=O)n(CC3CCCO3)c(=S)[nH]c2c1 (centres undefined)	ELG1 DNA repair 4.1µM, MCF10A rerep inconclusive | ELG1 Luc conf 5.6µM | ELG1 MMS Luc 22µM | ELG1 5-FU inconclusive | ELG1 MMS viab inconclusive | ELG1 unstim viab inactive
COc1ccc(N2CCCn3c2nc2c3c(=O)n(CCc3ccccc3)c(=O)n2C)cc1	KB-V1 cytotox inconclusive, ELG1 DNA repair 4.1µM | ELG1 Luc conf 18µM | ELG1 MMS Luc 16µM | ELG1 5-FU inconclusive | ELG1 MMS viab inactive | ELG1 unstim viab inactive
NC(=O)COc1ccccc1C(=O)Nc1ccccc1	none (no result: ELG1 DNA repair, SW480 rerep, MCF10A rerep)
CCCOC(=O)c1ccc(OCC(O)Cn2c(C)nc3ccccc32)cc1 (centres undefined)	KB-V1 cytotox inconclusive, ELG1 DNA repair 1.5µM | ELG1 Luc conf inconclusive | ELG1 MMS Luc 1.8µM | ELG1 5-FU inactive | ELG1 MMS viab 2µM | ELG1 unstim viab inconclusive
COc1cccc([C@@H]2Oc3ccc(OC)cc3C(=O)[C@H]2OC(=O)NS(=O)(=O)c2ccc(C)cc2)c1	none (no result: KB-V1 cytotox, KB-3-1 tox, ELG1 DNA repair, SW480 rerep, MCF10A rerep) | ELG1 unstim viab inactive
CCc1ccc(NC(=O)c2cc3c(COC(C)=O)cnc(C)c3oc2=O)cc1	none (no result: ELG1 DNA repair, SW480 rerep, MCF10A rerep)
CCc1ccc(S(=O)(=O)c2cn(C)c3cc(F)c(F)cc3c2=O)cc1	none (no result: ELG1 DNA repair, SW480 rerep, MCF10A rerep)
O=C(O)CN1C(=O)/C(=C/C=C/c2ccccc2)SC1=S	none
CN(C)c1cccc(C(=O)NNC(=O)CN2C(=O)C3CC=CCC3C2=O)c1 (centres undefined)	KB-3-1 tox inconclusive, ELG1 DNA repair inconclusive | ELG1 unstim viab inactive
COc1ccc(CCNC(=O)CN2c3cccc4cccc(c34)S2(=O)=O)cc1OC	ELG1 DNA repair 2.6µM | ELG1 Luc conf inconclusive | ELG1 MMS Luc inactive | ELG1 5-FU inconclusive | ELG1 MMS viab inactive | ELG1 unstim viab inconclusive
COc1ccc(C)cc1NC(=O)CN1CCCC1c1ccc2c(c1)OCCCO2 (centres undefined)	KB-V1 cytotox inconclusive, ELG1 DNA repair 4.1µM | ELG1 Luc conf 3.1µM | ELG1 MMS Luc 18µM | ELG1 5-FU inconclusive | ELG1 MMS viab inconclusive | ELG1 unstim viab inactive
Cc1ccc(NC(=O)CN2C(=O)c3ccccc3Sc3ncccc32)c(C)c1	none (no result: ELG1 DNA repair, SW480 rerep, MCF10A rerep)
O=C(NC(=S)N1CCN(c2ccccc2)CC1)c1ccccc1	none (no result: KB-V1 cytotox, KB-3-1 tox, SW480 rerep, MCF10A rerep)
CC(C)CN(C)c1ccc(/C=C2\C=Cc3ccccc32)cc1	none (no result: ELG1 DNA repair, SW480 rerep, MCF10A rerep) | ELG1 unstim viab inconclusive
COc1ccc(CNC(=O)CCc2nc3cccnc3n2Cc2ccc(OC)cc2)cc1	none (no result: ELG1 DNA repair, SW480 rerep, MCF10A rerep)
CCCCC[C@H]1CN(CCCC)C(=O)[C@@H]1CC(=O)NCc1ccc(OC)cc1	KB-V1 cytotox inconclusive
CC1CCCCN1c1ncnc(N)c1[N+](=O)[O-] (centres undefined)	ELG1 DNA repair 3.3µM | ELG1 Luc conf 7.1µM | ELG1 MMS Luc 14µM | ELG1 5-FU inactive | ELG1 MMS viab inconclusive | ELG1 unstim viab inactive
Cc1cc2ccccn2c1C(=O)c1ccc(F)cc1	KB-V1 cytotox inconclusive, SW480 rerep inconclusive
C[C@@H]1CN([C@H](C)CO)C(=O)c2c(c3ccccc3n2C)-c2ccccc2CO[C@H]1CN(C)S(=O)(=O)c1cn(C)cn1	none (no result: ELG1 DNA repair, SW480 rerep, MCF10A rerep)
COc1ccc(C(CNc2nc(-c3cccnc3)nc3ccccc23)N(C)C)cc1 (centres undefined)	MCF10A rerep inconclusive | ELG1 FLuc counter inactive | ELG1 Luc conf 17.7µM | ELG1 MMS Luc inconclusive | ELG1 5-FU inconclusive | ELG1 MMS viab inactive | ELG1 unstim viab inactive | FLuc enzyme inactive
CCOC(=O)CCCc1ccc(/C(C)=N/NC(=S)NC)cc1	none
CC(=O)OC[C@H]1COc2ccc3ccccc3c2[C@H]1N(C)C(C)=O	none
CSc1sc(-c2ccnc(SCCS(C)(=O)=O)n2)c(-c2ccccc2)c1C#N	ELG1 DNA repair 4.6µM | ELG1 Luc conf 3.1µM | ELG1 MMS Luc 0.56µM | ELG1 5-FU inactive | ELG1 MMS viab 0.63µM | ELG1 unstim viab inconclusive
COc1ccc(NS(=O)(=O)c2cccc(C(=O)OCC(=O)N3CCN(c4ccc(OC)cc4)CC3)c2)cc1	KB-V1 cytotox inconclusive, ELG1 DNA repair 4.61µM | ELG1 Luc conf inconclusive | ELG1 MMS Luc 7.91µM | ELG1 5-FU inactive | ELG1 MMS viab 7.91µM | ELG1 unstim viab inconclusive

Screening data as filed in PubChem BioAssay.
